Pf growth 96h – Primary qHTS for delayed death inhibitors of the malarial parasite plastid, 96 hour incubation | Potency, µM (top dose mostly 28.7 µM), hits mostly inhibitors | 320,000 tested, 6.9% active | P. falciparum luciferase reporter growth, 96 h
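Luminescence readout: decreased luciferase signal marks inhibited growth of reporter-expressing P. falciparum in infected red cells (2% hematocrit, 0.05% parasitemia final), exposed to compound two generations (96 h, 37 C, 5% CO2).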
Shiga toxin inh – A qHTS for Small Molecule Inhibitors of Shiga Toxin; Vero cells, Shiga toxin protein synthesis inhibition reporter; inhibition, % at 38.7 µM; 290,000 tested, 9.2% active; in the data active = inhibition mostly above about 28%, no sharp cut-off; inactive = mostly below about 43%
Pf growth 48h – Primary qHTS for delayed death inhibitors of the malarial parasite plastid, 48 hour incubation. Potency, µM (highest dose often 28.7 µM), usual class: inhibitors. P. falciparum luciferase growth in erythrocytes, 48 h. 310,000 tested, 5.9% active
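Erythrocytes infected with P. falciparum carrying an integrated firefly luciferase reporter (2% hematocrit, 0.1% parasitemia final) were exposed to compounds in RPMI 1640 with 0.5% Albumax at 37 C, 5% CO2. Growth inhibition was scored as reduced luminescence.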
Cycloheximide cs – Cycloheximide Counterscreen for Small Molecule Inhibitors of Shiga Toxin | cell reporter, cycloheximide protein synthesis inhibition counterscreen | max response, % | 300,000 tested, 12% active; in the data active = max response mostly above about 13%, no sharp cut-off; inactive = mostly below about 14%; note: read at 38.3 µM for the half of the compounds with a filed dose
HCV inhibitor – qHTS Assay for Inhibitors of Hepatitis C Virus (HCV). AID 651820, 2012. 340,000 tested, 3.4% active. Huh7.5.1 HCVcc-Cre infection, luciferase reporter, 44 h. Potency, µM (doses to about 41.8 µM), hits mostly inhibitors
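A cell-based infection assay in which seeded cells (1,000 per well) receive test compound after 4 h, are inoculated with HCVcc-Cre at approximately 0.5 moi, and are incubated 44 h before luminescence detection.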
HCMV antiviral – qHTS Assay for inhibitors of the human cytomegalovirus (HCMV); 410,000 tested, 4.5% active; HFF cells, HCMV-luciferase reporter, 72 h; active compounds read low; AID 1259415, 2018; activity change, negative = inhibition, % at 57.5 µM; in the data active = activity change below about -60%; inconclusive = no clear call, values can overlap the other calls; inactive = above about -39%
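After 16 h attachment at 37C, HFF cells received test compound and HCMV-luciferase (1 PFU/cell); reporter luminescence read 72 h later, data normalized against buffer-only and known inhibitor Salinomycin.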
Numbers stand for hits; n = inactive; u = inconclusive; x = not tested or not shown; ! = not active in a repeat; [ ] = another dose, or the depositor's remark. The list is not random: actives were taken first. Their share in the collection is about 21%. Unless noted, calls come from the whole dose curve; as a rule, active = well fitted inhibition curve with a large enough effect; inconclusive = small, poorly fitted or top-dose-only effect, or another doubt; inactive = no such curve, though single readings can be large or run the other way.

SMILES	Pf growth 96h	Shiga toxin inh	Pf growth 48h	Cycloheximide cs	HCV inhibitor	HCMV antiviral
O=C(c1cc(-c2ccco2)nc2ccccc12)N1CCN(Cc2ccccc2)CC1	n	x	n	x	n	n
CC1CN(C(=O)c2ccccc2OCc2ccc(Cl)cc2Cl)CC(C)O1 (stereo not drawn)	u	x	u	x	14µM	u
COCCNC(=O)c1nn(-c2ccc(Cl)cc2)nc1CO	x	x	x	x	x	n
CCCn1nnc(NC(=O)c2ccc(Br)cc2)n1	n	99	n	45	n	n
COc1ccc(C2CC(=O)N(Cc3cccc(C)c3)c3c2c(C)nn3-c2nc(C)cc(C)n2)c(OC)c1 (stereo not drawn)	x	x	x	x	x	n
COc1cccc(-c2noc(-c3cccs3)n2)c1	x	53.6	n	39.0	n	n
CCN(CC)C(=O)CSc1nc2c(sc(=S)n2-c2ccccc2)c(=O)n1Cc1ccco1	n	n	x	n	10µM	-67
COc1ccc2c(c1)sc1ncc(C(=O)NCc3ccccc3F)c(=O)n12	x	x	x	x	x	n
CC(C)c1ccc2c(c1)CC[C@H]1[C@](C)(CN)CCC[C@]21C	x	x	x	x	u	-97.8
CC(=O)N1CCc2c(sc3c2c(=O)n(-c2ccccc2)c(=O)n3Cc2cccc(C(F)(F)F)c2)C1	x	x	x	x	x	n
CC[C@H](C)[C@H]1CNC(=S)N1CC1CCN(CCCC2CCCC2)CC1	x	x	x	x	u	n
N#CCSc1ccccc1NC(=O)COC(=O)CCN1C(=O)C2CC=CCC2C1=O (stereo not drawn)	n	x	n	x	n	n
C/C(=N\NC(=O)c1cc2ccccc2cc1O)c1cccs1	n	80	n	37	n	n
COc1ccc(OC)c(CN2CCN(Cc3cc(=O)oc4cc(O)ccc34)CC2)c1	2.6µM	n	3.7µM	n	n	n
CC[n+]1c(-c2ccccc2)c2cc(N)ccc2c2ccc(N)cc21	0.003µM!	n	0.048µM	n	u	-100
O=C(Nc1ccccc1)c1ccc(F)cc1F	x	x	x	x	n[8.37 µM]	n
CCCS(=O)(=O)Nc1ccc(Nc2c3ccccc3nc3ccccc23)c(OC)c1	x	x	x	x	u	-76
C=CCOc1cccc(NC(=O)c2ccccc2SC)c1	n	n	u	n	n	n
COC(=O)C(Cc1ccccc1)NC(=O)CNC(=O)c1ccc(Br)cc1 (stereo not drawn)	n	n	n	n	n	n
CCc1ccc(NC(=O)CNC(=O)c2nn(-c3ccc(OC)cc3)c(=O)c3ccccc23)cc1	n	n	u	n	u	n
O=C1c2ccccc2C(=O)N1CCOc1ccccc1Br	n	72.6	n	42.4	n	n
CN(CC(=O)Nc1ccccc1C(F)(F)F)C(=O)c1ccc(N2C(=O)CCC2=O)cc1	n	x	n	x	n	n
COc1ccc(N(CC(=O)Nc2cccc(C)c2C)S(=O)(=O)c2c(C)n[nH]c2C)cc1	n	n	u	n	n	n
CCOc1ccccc1NC(=O)C1COc2ccccc2O1 (stereo not drawn)	u	n	u	n	n	n
CC(=O)Nc1cn(-c2ccccc2)nc1-c1ccccc1	n	n	n	n	n	n
SMILES	Pf growth 96h	Shiga toxin inh	Pf growth 48h	Cycloheximide cs	HCV inhibitor	HCMV antiviral
COc1ccc(C2C3=C(COC3=O)Oc3cc4c(cc32)OCO4)cc1OC (stereo not drawn)	x	x	x	x	n	n
Cc1ccc2c(c1)N(CC(=O)NCCCc1ccccc1)C(=O)c1cccnc1O2	n	n	n	n	n	-62
CCC(C)NC(=O)c1sc2nc(C)c(C(=O)Nc3ccc(C)cc3C)c(-c3ccc(Br)cc3)c2c1N (stereo not drawn)	x	x	x	x	x	n
CN1CC(=O)N2C(Cc3c([nH]c4ccccc34)[C@H]2c2ccc3c(c2)OCO3)C1=O (stereo partly drawn)	u	x	n	x	x	x
O=C(Nc1cn(-c2ccccc2)nc1-c1ccc(F)cc1)c1ccccc1	u	n	n	n	n	-60.7
CCOC(=O)[C@H]1[C@H]2COc3ccc(Br)cc3[C@@H]2N2C(=O)c3cc(F)c(F)cc3NC(=O)[C@@]12C	u	x	17µM	x	u	n
COc1ccccc1N1CCN(c2nc3ccccc3n3cnnc23)CC1	x	x	x	x	x	n
CS(=O)(=O)c1cccc(C(=O)Nc2cccc(-c3nc4ccccc4[nH]3)c2)c1	u	n	n	n	n	n
COc1ccc(/C=N/Nc2ccccn2)cc1OC	n	94	n	54	n	n
CCOC(=O)CC1C(=O)NCCN1C(=O)Nc1ccc(Cl)cc1 (stereo not drawn)	n	n	n	n	n	n
Cc1ccc(OCCCn2c(=O)sc3ccccc32)cc1	n	n	u	24	n	n
OCC[C@H]1C[C@@H](O)[C@H](O)[C@@]2(Cc3ccccc3CO2)O1	n	x	n	x	n	n
COc1ccccc1NC(=O)N1CCN(c2cc(-c3ccccc3)nc3ncnn23)CC1	n	n	u	n	10µM	-95
O=C(Nc1ccc(Oc2ccccc2)nc1)C1CCN(Cc2cccc(F)c2)CC1	n	n	u	n	x	-69
Cc1cccn2c(=O)cc(COc3cccc(NC(=O)c4ccccc4F)c3)nc12	x	x	x	x	x	-91
COc1ccccc1CNC(=O)C1CCN(Cc2nc(-c3ccc(OC)c(OC)c3)oc2C)CC1	x	x	x	x	x	n
O=C(C1CC(c2cccc(Br)c2)=NO1)N1CCc2ccccc2C1 (stereo not drawn)	n	n	n	17.6	n	n
Cc1ccc(CC(=O)N2CCOCC2)cc1	n	n	n	n	n	n
COc1cccc(-c2noc(N)c2C#N)c1	n	n	7.38µM	17.2	n	n
CCN(CC(=O)Nc1ccc(NC(C)=O)cc1)C(=O)/C=C/c1c(C)nn(-c2ccc(F)cc2)c1C	u	n	u	n	n	n
c1ccc(C2=NNC(=NC3CC3)SC2)cc1	n	n	n	15	n	n
Cn1nnnc1Sc1ncnc2scc(-c3ccccc3Br)c12	u	x	u	x	x	-93
O=C(COC(=O)c1ccc(S(=O)(=O)N2CCCC2)cc1)NCc1ccco1	n	n	n	n	u	n
Cc1ccc(-c2cc(C(=O)N3CCN(c4ccccc4O)CC3)c3ccccc3n2)cc1	u	x	3.3µM	x	n	n
O=C(Nc1ncccc1O)c1ccc(OCC2CCCO2)cc1 (stereo not drawn)	u	52	n	35	n	n
SMILES	Pf growth 96h	Shiga toxin inh	Pf growth 48h	Cycloheximide cs	HCV inhibitor	HCMV antiviral
CCCCN1C(=O)CC(C(=O)O)C1c1ccc(OC)cc1 (stereo not drawn)	n	n	x	n	n	n
Cc1cc(C(=O)Nc2ccccc2)c(C)o1	n	n	x	n	n	n
O=C(CSc1nnc(-c2ccccc2Br)o1)N1CCOCC1	u	70.2	n	51.4	n	n
COc1ccc(C(=O)/C=C/Nc2ccc(S(=O)(=O)Nc3cc(OC)nc(OC)n3)cc2)c(OC)c1	n	n	1.7µM	n	n	n
O=C(Cc1ccccc1[N+](=O)[O-])NCc1ccc(Cl)cc1Cl	n	87.5	n	43.9	n	n
COc1cc(SC)ccc1C(=O)Nc1ccccc1	u	94.4	x	36.6	u	n
O=C(N/N=C/C=N/NC(=O)c1ccco1)c1ccco1	n	n	n	n	n	n

Compound activity from PubChem BioAssay.
